Compounds without any hit were thinned out: in the full panel of roughly 83,000, 20% have a hit.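 The test compound was applied at a single concentration to cells in 96-well plates for 48 hours, and percent growth was recorded.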 A number with no mark means an inactive call. Activity calls are given as the source filed them. How the source made its calls: active means growth percent below 10; inactive means the rest.
What follows are molecules tested on MALME-3M melanoma (assay: NCI-60 one-dose screen, 48 h (100 = growth as untreated, 0 = no growth, -100 = all killed)). Conditions: 10 µM unless noted.

| SMILES | growth |
| --- | --- |
| COc1ccc(C2CC(=O)Nc3c2c(C)nn3-c2nc3ccccc3[nH]2)cc1 (stereo not given) | 28.8% |
| CCn1cc2c(cc1=O)-c1nc3ccccc3c3ccnc(c13)C2=O | 90.1% |
| NCc1cn2cc(Cl)sc2n1 | 103% |
| CCOc1ccc(Nc2nc(-c3c(C)nc4ncccn34)cs2)cc1 | 52.8% |
| N#CC1=C(N)Oc2c(ccc3ccccc23)C1c1cccs1 (stereo not given) | 36.4% |
| CCOC(=O)C12CCCC1=CC(=O)CC2 (stereo not given) | 108% |
| CCCC(=O)Oc1ccc(/C(=C(/CC)Cc2ccccc2)c2ccc(OCCN3CCCC3)cc2)cc1 | 91.4% |
| C=C1CCC2C3(C)COC(c4ccc(OC)cc4Br)OC3CCC2(C)C1/C=C/C1=CCOC1=O (stereo not given) | 93.9% |
| CS(=O)(=O)c1c(Nc2ccccc2)n[nH]c1N | 124% |
| CC/C=C\C[C@H](O)C/C=C1/C(=O)C=C[C@@H]1C/C=C\CCCC(N)=O | -14.8% (active) |
| CCN(CC)C12CCCCC1(C)C(C#N)(C#N)C(C#N)=C(N)O2 (stereo not given) | 92.3% |
| O=C1c2c[n+](Cc3ccccc3)ccc2-c2nc3ccccc3c3ccnc1c23 | -95.7% (active) |
| Cc1nn(-c2nc3ccccc3[nH]2)c2c1C(c1ccc3c(c1)OCO3)CC(=O)N2 (stereo not given) | 27.7% |
| O=c1ccc2cc3ccccc3cc2[nH]1 | 112% |
| O=C(Nc1cccc2[nH]c(C(F)(F)F)nc12)c1ccc(Br)cc1F | 17.9% |
| COc1cc(-c2cnc3nonc3n2)c(OC)c2c1OCO2 | 91.5% |
| COc1cnc2c(c1)C(=O)c1c-2n(CCCBr)c(=O)c2cc([N+](=O)[O-])ccc12 | -2.44% (active) |
| Clc1cccc(Nc2nc(Nc3cnc4ccccc4c3)c3[nH]cnc3n2)c1 | 116% |
| COc1cc(C2CC(=O)c3c(C)nn(-c4nc5ccccc5[nH]4)c3C2)cc(OC)c1OC (stereo not given) | 75.1% |
| CC(C)Oc1nc2c(c(=O)n(C)c(=O)n2C)n1C | 107% |
| CC/C=C\C[C@H](F)C/C=C1/C(=O)C=C[C@@H]1C/C=C\CCCC(=O)OC | -13.6% (active) |
| Cc1ccn2c(-c3csc(Nc4cccc(O)c4)n3)c(C)nc2c1 | 65.4% |
| O=C(/C=C/c1cc2ccccc2[nH]c1=O)/C=C/c1cc2ccccc2[nH]c1=O | -24.8% (active) |
| COc1ccc(-c2cnoc2-c2cc(OC)c3c(c2)OCCO3)cc1 | 62.8% |
| CC/C(Cc1ccccc1)=C(\c1ccc(OCCN2CCCC2)cc1)c1ccc(OC(C)=O)cc1 | 94.7% |
| C[C@]12C[C@@H](c3ccoc3)OC(=O)[C@@H]1CC[C@]1(C)[C@@H]2CC[C@@H](O)[C@]1(C)O | 81.6% |

The molecules below were run on MDA-MB-231 breast in the same assay as above. Conditions: 10 µM unless noted.

| SMILES | growth |
| --- | --- |
| COc1ccccc1-c1ccc2c(N)c(C(=O)c3ccc4c(c3)OCO4)sc2n1 | 51.8% |
| CC(=O)C1=C(O)C=C2Oc3c(C(=O)/C=C/c4cc(C(F)(F)F)cc(C(F)(F)F)c4)c(O)c(C)c(O)c3[C@]2(C)C1=O | -38.8% (active) |
| CC/C=C\C[C@H](O)C/C=C1/C(=O)C=C[C@@H]1C/C=C\CCCC(=O)NC(C)C | 19.9% |
| COc1ccc(C(=O)c2sc3nc4c(cc3c2N)CCCC4)cc1OC | 46.3% |
| CS(CCCCN=C=S)=NC(=O)c1c(F)c(F)c(F)c(F)c1F (stereo not given) | 67.9% |
| COc1ccc(-c2c(C)noc2-c2ccc(O)cc2O)cc1 | 108% |
| COc1ccc(C(=O)c2sc3nc(-c4ccccc4OC)ccc3c2N)cc1OC | 64% |
| NC1=CC(=O)C(=O)c2ccccc21 | 77.5% |
| COc1ccc(C(=O)c2sc3nc4c(c(C(F)(F)F)c3c2N)CN(C(C)=O)CC4)cc1OC | 63.8% |
| COc1cc(C(=O)/C=C/c2c(C)n([O-])c3ccc(C)cc3[n+]2=O)cc(OC)c1OC | 85% |
| COc1cc(C2C(C(=O)c3cccs3)=C(O)C(=O)N2CCN2CCOCC2)cc(OC)c1OC (stereo not given) | 111% |
| COC(=O)C12C3C(=O)N(c4ccc(OC)cc4)C(=O)C3C(c3cn(-c4ccccc4)nc3C)N1[C@H](c1cn(-c3ccccc3)nc1C)[C@@H]1C(=O)N(c3ccc(OC)cc3)C(=O)[C@@H]12 (stereo not given in full) | 108% |
| COc1cc(C2CC(=O)Nc3c2cnn3Cc2ccco2)cc2c1OCCO2 (stereo not given) | 101% |
| COc1ccc(C2CC(=O)Nc3c2c(C)nn3-c2nc3ccccc3[nH]2)cc1 (stereo not given) | 109% |
| CCn1cc2c(cc1=O)-c1nc3ccccc3c3ccnc(c13)C2=O | 75.1% |
| NCc1cn2cc(Cl)sc2n1 | 112% |
| CCOc1ccc(Nc2nc(-c3c(C)nc4ncccn34)cs2)cc1 | -12.5% (active) |
| N#CC1=C(N)Oc2c(ccc3ccccc23)C1c1cccs1 (stereo not given) | -9.69% (active) |
| CCOC(=O)C12CCCC1=CC(=O)CC2 (stereo not given) | 111% |
| CCCC(=O)Oc1ccc(/C(=C(/CC)Cc2ccccc2)c2ccc(OCCN3CCCC3)cc2)cc1 | 78.2% |

| SMILES | growth |
| --- | --- |
| C=C1CCC2C3(C)COC(c4ccc(OC)cc4Br)OC3CCC2(C)C1/C=C/C1=CCOC1=O (stereo not given) | 78.7% |
| CS(=O)(=O)c1c(Nc2ccccc2)n[nH]c1N | 103% |
| CC/C=C\C[C@H](O)C/C=C1/C(=O)C=C[C@@H]1C/C=C\CCCC(N)=O | 20.4% |
| CCN(CC)C12CCCCC1(C)C(C#N)(C#N)C(C#N)=C(N)O2 (stereo not given) | 108% |
| O=C1c2c[n+](Cc3ccccc3)ccc2-c2nc3ccccc3c3ccnc1c23 | -14% (active) |
| Cc1nn(-c2nc3ccccc3[nH]2)c2c1C(c1ccc3c(c1)OCO3)CC(=O)N2 (stereo not given) | 40.8% |
| O=c1ccc2cc3ccccc3cc2[nH]1 | 101% |
| O=C(Nc1cccc2[nH]c(C(F)(F)F)nc12)c1ccc(Br)cc1F | 30.7% |
| COc1cc(-c2cnc3nonc3n2)c(OC)c2c1OCO2 | 89.4% |
| COc1cnc2c(c1)C(=O)c1c-2n(CCCBr)c(=O)c2cc([N+](=O)[O-])ccc12 | 24.3% |
| Clc1cccc(Nc2nc(Nc3cnc4ccccc4c3)c3[nH]cnc3n2)c1 | 47.7% |
| COc1cc(C2CC(=O)c3c(C)nn(-c4nc5ccccc5[nH]4)c3C2)cc(OC)c1OC (stereo not given) | 29.5% |
| CC(C)Oc1nc2c(c(=O)n(C)c(=O)n2C)n1C | 103% |
| CC/C=C\C[C@H](F)C/C=C1/C(=O)C=C[C@@H]1C/C=C\CCCC(=O)OC | 3.26% (active) |
| Cc1ccn2c(-c3csc(Nc4cccc(O)c4)n3)c(C)nc2c1 | -1.81% (active) |
| O=C(/C=C/c1cc2ccccc2[nH]c1=O)/C=C/c1cc2ccccc2[nH]c1=O | -6.36% (active) |
| COc1ccc(-c2cnoc2-c2cc(OC)c3c(c2)OCCO3)cc1 | -23.8% (active) |
| CC/C(Cc1ccccc1)=C(\c1ccc(OCCN2CCCC2)cc1)c1ccc(OC(C)=O)cc1 | 99.6% |
| C[C@]12C[C@@H](c3ccoc3)OC(=O)[C@@H]1CC[C@]1(C)[C@@H]2CC[C@@H](O)[C@]1(C)O | 74.6% |
